Assay results taken from PubChem BioAssay.
Activity calls are given as the source filed them. Unless noted, the rule behind the calls is not given here.

What was measured:
[1] = A549 cell viability effects, profiling panel, calcein-AM fluorescence, 48 h, basal (AID 1162); settings: higher = more signal; note: test concentration not given here
[2] = adipocyte viability effects, profiling panel, cell-based, 3T3-L1 adipocytes, calcein-AM fluorescence, 48 h, basal (AID 1163); settings: 3T3-L1 adipocytes viability, higher = more signal; note: test concentration not given here
[3] = HepG2 cell viability effects, profiling panel, calcein-AM fluorescence, 48 h, basal (AID 1164); settings: higher = more signal; note: test concentration not given here
[4] = MM1S cell viability effects, profiling panel, calcein-AM fluorescence, 48 h, basal (AID 1165); settings: higher = more signal;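 note: viability of MM1S multiple myeloma cells under basal unstimulated conditions; test concentration not given here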
[5] = basal RPMI8226 viability, no added stimulus, profiling panel, cell-based, calcein-AM fluorescence, 48 h, PK04 Diversity Set (AID 1166); settings: RPMI8226 myeloma viability, higher = more signal;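 note: cells grown under basal conditions without added stimulus; test concentration not given here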
[6] = basal HepG2 mitochondrial membrane potential changes, profiling panel, cell-based, JC-1 fluorescence, 24 h, 100 nL compound (AID 1167); settings: higher = more signal; note: test concentration not given here
[7] = basal 3T3-L1 adipocyte mitochondrial potential changes, profiling panel, cell-based, JC-1 fluorescence, 3T3-L1 adipocytes, 24 h, 100 nL compound (AID 1168); settings: JC-1 mitochondrial fluorescence, higher = more signal, called active from +8 up or from −8 down; note: test concentration not given here
[8] = basal RPMI8226 mitochondrial membrane potential changes, profiling panel, cell-based, JC-1 fluorescence, 24 h, 100 nL compound (AID 1169); settings: RPMI8226 myeloma, JC-1 mitochondrial potential fluorescence, higher = more signal; note: test concentration not given here
[9] = basal MM1S mitochondrial membrane potential changes, profiling panel, cell-based, JC-1 fluorescence, 24 h, 100 nL compound (AID 1170); settings: higher = more signal; note: test concentration not given here
[10] = A549 lung cancer cell viability effects, profiling panel, resazurin fluorescence, 24 h, PK04 Diversity Set (AID 1171); settings: higher = more signal, called active from +8 up or from −8 down; note: test concentration not given here
[11] = HepG2 liver cancer cell viability effects, profiling panel, resazurin fluorescence, 24 h, PK04 Diversity Set (AID 1172); settings: higher = more signal; note: test concentration not given here
[12] = basal S. cerevisiae growth modulation, no modifier, primary screen, OD600, strain BY4716, 24 h, basal condition (AID 1173); settings: OD600, 24 h, higher = more signal, called active from +8 up or from −8 down
[13] = MM1S myeloma cell viability, profiling panel, resazurin fluorescence, basal, 24 h, PK04 Diversity Set (AID 1174); settings: higher = more signal, called active from +8 up or from −8 down;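 note: MM1S multiple myeloma cell line; test concentration not given here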
[14] = target: Dihydroorotate dehydrogenase (quinone), mitochondrial (Plasmodium falciparum (isolate 3D7)) (UniProt Q08210); assay: PfDHODH enzyme inhibitors, primary screen, biochemical, C-terminal His tag, absorbance 600 nm (AID 1175); settings: DCIP absorbance 600 nm, higher = more signal, called active from +8 up or from −8 down;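 note: recombinant parasite enzyme with a five histidine tag at its C terminus; test concentration not given here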
[15] = P. aeruginosa biofilm formation inhibitors, primary screen, strain PAO1, LB-PBS medium, absorbance 600 nm (AID 1176); note: test concentration not given here; settings: P. aeruginosa PAO1 growth/biofilm, A600, 12 h; higher = more signal
[16] = S. cerevisiae RM11-1a growth modifiers, primary screen, strain RM11-1a, OD600, basal, 24 h (AID 1177); settings: OD600, 24 h, higher = more signal, called active from +8 up or from −8 down;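 note: cultures grown under basal conditions with no added stressor; test concentration not given here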
[17] = E. coli acrAB mutant growth effects, primary screen, E. coli filamentation inducers, strain DRC39, OD650, 24 h (AID 1178); settings: higher = more signal, called active from +8 up or from −8 down;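 note: growth measured as culture turbidity by optical density at 650 nm; test concentration not given here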
[18] = E. coli acrAB mutant growth effects, primary screen, E. coli filamentation inducers, strain DRC39, OD650, 48 h (AID 1179);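 note: screen aims at cell division blockers that make cells filament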; settings: E. coli DRC39 delta-acrAB growth, higher = more signal, called active from +8 up or from −8 down
[19] = RPMI8226 myeloma cell viability, profiling panel, resazurin fluorescence, basal, 24 h, PK04 Diversity Set (AID 1180); settings: higher = more signal;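 note: RPMI8826 multiple myeloma cell line at 5000 cells per well; test concentration not given here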
[20] = target: E3 ubiquitin-protein ligase XIAP (Homo sapiens) (UniProt P98170); assay: XIAP binders, primary screen, biophysical, small-molecule microarray, fluorescence 635 nm (AID 1181); settings: small-molecule microarray binding, higher = more signal;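 note: score merges 667 nm emission and signal to noise over triplicate slides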
Sequence of E3 ubiquitin-protein ligase XIAP (Homo sapiens) (P98170 whole entry, looked up): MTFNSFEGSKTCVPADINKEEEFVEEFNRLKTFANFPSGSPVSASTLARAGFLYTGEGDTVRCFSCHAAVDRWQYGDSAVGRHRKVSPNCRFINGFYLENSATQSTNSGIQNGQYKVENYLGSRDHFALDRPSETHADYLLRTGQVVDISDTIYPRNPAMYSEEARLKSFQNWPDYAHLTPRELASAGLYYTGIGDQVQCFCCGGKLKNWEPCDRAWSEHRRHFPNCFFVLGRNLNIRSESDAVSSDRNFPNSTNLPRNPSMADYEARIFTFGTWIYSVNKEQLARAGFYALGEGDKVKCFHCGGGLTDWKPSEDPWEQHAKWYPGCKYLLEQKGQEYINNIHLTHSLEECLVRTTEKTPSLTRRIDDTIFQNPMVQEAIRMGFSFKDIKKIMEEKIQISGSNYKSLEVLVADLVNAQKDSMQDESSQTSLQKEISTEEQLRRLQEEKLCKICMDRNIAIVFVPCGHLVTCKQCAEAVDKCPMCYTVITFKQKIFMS

Sequence of Dihydroorotate dehydrogenase (quinone), mitochondrial (Plasmodium falciparum (isolate 3D7)) (Q08210 whole entry, looked up): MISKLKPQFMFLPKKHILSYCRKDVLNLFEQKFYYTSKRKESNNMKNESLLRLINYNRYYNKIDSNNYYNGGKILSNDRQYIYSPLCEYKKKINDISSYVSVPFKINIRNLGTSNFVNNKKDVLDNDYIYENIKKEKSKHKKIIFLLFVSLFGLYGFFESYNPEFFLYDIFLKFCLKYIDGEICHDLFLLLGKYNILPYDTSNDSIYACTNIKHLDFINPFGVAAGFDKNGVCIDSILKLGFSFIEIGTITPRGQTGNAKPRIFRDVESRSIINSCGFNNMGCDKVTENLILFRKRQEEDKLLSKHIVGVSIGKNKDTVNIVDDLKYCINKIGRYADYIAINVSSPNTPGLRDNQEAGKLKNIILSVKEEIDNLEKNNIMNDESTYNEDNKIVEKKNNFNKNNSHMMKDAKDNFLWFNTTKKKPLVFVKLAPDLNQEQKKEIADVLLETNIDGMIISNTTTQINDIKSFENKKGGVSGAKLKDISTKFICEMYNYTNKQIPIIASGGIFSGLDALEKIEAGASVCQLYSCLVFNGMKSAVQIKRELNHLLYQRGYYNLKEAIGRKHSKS

SMILES | z-score [1] | z-score [2] | z-score [3] | z-score [4] | z-score [5] | z-score [6] | z-score [7] | z-score [8] | z-score [9] | z-score [10] | z-score [11] | z-score [12] | z-score [13] | composite z-score [14] | z-score [15] | z-score [16] | z-score [17] | z-score [18] | z-score [19] | composite z-score [20]
O=C1C2C=CC(C(O)c3ccccn3)N(Nc3ccccc3F)C2C(=O)N1c1ccccc1 (stereo not given) | -0.922 | -1.12 | 1.04 | -0.211 | -0.217 | -0.793 | 0.608 (inactive) | -0.196 | -0.541 | -0.52 (inactive) | 0.248 | -0.166 (inactive) | -0.497 (inactive) | 0.761 (inactive) | 0.378 (inactive) | -0.0396 (inactive) | -0.628 (inactive) | 0.292 (inactive) | -0.0768 | 0.0521
C=C[C@@H](C)[C@@H](OC(=O)Nc1ccc(OC)cc1)c1ccc(O)c2ccccc12 | -1.24 | -0.336 | -1.63 | -2.72 | -4.29 | -3.19 | -0.425 (inactive) | -1.13 | -1.23 | -0.527 (inactive) | -1.42 | -18.5 (active) | -5.02 (inactive) | -3.79 (inactive) | 1.43 (inactive) | -22.2 (active) | 0.99 (inactive) | 0.224 (inactive) | -4.37 | -0.125
[N-]=[N+]=NCc1ccccc1[C@@H]1OC(c2ccc(OCCCO)cc2)=N[C@]1(Cc1ccccc1N=[N+]=[N-])C(N)=O | -0.533 | 0.306 | 0.0804 | -1.01 | -2.22 | -1.5 | -1.92 (inactive) | -0.918 | -0.0745 | -0.139 (inactive) | -0.0426 | -2.11 (inactive) | -0.727 (inactive) | 0.0263 (inactive) | 0.603 (inactive) | 0.604 (inactive) | 0.333 (inactive) | -0.37 (inactive) | -1.2 | 0.0656
O=C1OCC=C[C@H]2OC34C=CCN(Cc5ccccc5)C(=O)[C@H]3N(CCCO)C(=O)[C@@H]4[C@@H]12 (stereo not given in full) | -0.518 | 0.676 | -1.28 | 0.772 | 0.0919 | 0.0708 | -0.0748 (inactive) | 0.242 | 0.252 | -0.196 (inactive) | 0.0395 | -0.616 (inactive) | -0.0608 (inactive) | -1.55 (inactive) | -0.0963 (inactive) | 0.242 (inactive) | -0.658 (inactive) | 0.122 (inactive) | -0.0906 | 0.643
CC[C@@H]1C=C(C(=O)O)[C@H](c2ccc(C(C)C)cc2)N1S(=O)(=O)c1ccc(C)cc1 | -0.658 | -0.178 | -0.391 | -0.683 | -0.251 | -0.961 | 0.495 (inactive) | -0.971 | -0.574 | -0.42 (inactive) | -0.892 | -1.01 (inactive) | -0.725 (inactive) | -0.976 (inactive) | 0.16 (inactive) | -1.27 (inactive) | -0.862 (inactive) | 0.133 (inactive) | -2.23 | 0.198
O=C1O[C@H](c2ccccc2)[C@H](c2ccccc2)N2[C@H]1[C@@H](C(=O)NC[C@H](O)c1ccccc1)[C@]1(C(=O)Nc3ccc(C#CC4(O)CCCCCC4)cc31)[C@H]2c1ccccc1OCCO | -0.509 | 0.0001 | -4.63 | -3.33 | -4.19 | -2.67 | 3.14 (inactive) | -0.99 | -2.01 | -1.39 (inactive) | -2.48 | 1.6 (inactive) | -7.19 (inactive) | -0.147 (inactive) | 2.83 (inactive) | 3.43 (inactive) | 0.408 (inactive) | 0.283 (inactive) | -6.96 | 0.165
O=C1O[C@@H](c2ccccc2)[C@@H](c2ccccc2)N2[C@@H](c3ccc(O)cc3)[C@]3(C(=O)Nc4ccc(C#CCCO)cc43)[C@@H](C(=O)O)[C@H]12 | 1.18 | 0.352 | 1.41 | -1.34 | -0.16 | 0.767 | -1.02 (inactive) | -0.342 | -0.29 | 0.492 (inactive) | 0.259 | -1.01 (inactive) | 0.519 (inactive) | -2.07 (inactive) | 0.201 (inactive) | -0.261 (inactive) | 0.151 (inactive) | 0.67 (inactive) | 0.545 | 0.511
O=C1OCCC=C[C@H]2OC34C=CCN(CCN5CCOCC5)C(=O)[C@H]3N(CCO)C(=O)[C@@H]4C12 (stereo not given in full) | -0.53 | -0.246 | -0.209 | 0.471 | -0.253 | -0.659 | -0.293 (inactive) | -0.578 | -0.47 | -0.948 (inactive) | -0.0535 | -0.663 (inactive) | -1.45 (inactive) | -1.85 (inactive) | 0.0962 (inactive) | -0.249 (inactive) | -1.14 (inactive) | -0.99 (inactive) | -0.6 | 0.0264
O=C1OCC=C[C@H]2OC34C=CCN(c5ccc(Cl)cc5)C(=O)[C@H]3N(CCCO)C(=O)[C@@H]4[C@@H]12 (stereo not given in full) | -0.0108 | 1.46 | -0.722 | 0.237 | -0.802 | -0.545 | 0.978 (inactive) | -0.454 | 0.856 | -0.875 (inactive) | -0.458 | -0.857 (inactive) | -0.393 (inactive) | -0.486 (inactive) | 0.276 (inactive) | 0.123 (inactive) | 0.958 (inactive) | 0.579 (inactive) | 0.0679 | 0.0593
